Assay outcomes: PubChem, several laboratories
C8 TRAIL sens: caspase-8 TRAIL sensitization; NB7+C8 cells + TRAIL, ATPlite viability luminescence; inhibition (viability loss, TRAIL sensitization), % at 10 µM; 1% of 360,000 active; AID 624354;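 active = compounds causing at least 50% loss of cell viability in the single-dose screen, relative to plate controls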
TROY NFkB inh: blocks TROY-dependent signaling in reporter cells | Q293 LMP1-TROYcd NF-kB luciferase reporter, 4 h | inhibition, % at 10 µM | 0.98% of 360,000 active | AID 1347056;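 active = compounds whose plate-normalised and pattern-corrected inhibition of the luciferase reporter signal at the single screening dose is 50% or more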
TWEAK Fn14 block: TWEAK-Fn14 signaling inhibition; TWEAK-stimulated Fn14 reporter cells, luciferase luminescence, 8 h; inhibition, % at 10 µM; 2% of 360,000 active; in the data active = inhibition above about 50%
HIF-2a inh: HIF-2a inhibition. 786-0 RCC cells HIF-2a reporter, luciferase luminescence, overnight. inhibition, % at 18.8 µM. 0.72% of 360,000 active. AID 624352;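 active = inhibition of the luminescence signal of 40% or more relative to plate controls, in a single-dose primary screen at 18.75 µM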
aSyn UTR inh: 5' untranslated region of α-synuclein, MLPCN primary screen. alpha-synuclein 5'UTR reporter, inhibitor activity. inhibition, % (tested at 7.5 µM). 0.82% of 300,000 active; in the data active = inhibition above about 60%;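 note: H4 neuroglioblastoma cells stably carrying SNCA 5'UTR luciferase fusion; 0% = DMSO wells and 100% = positive control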
HSP90 inh: inhibitors of HSP90 luciferase refolding in rabbit reticulocyte lysate; AID 1789; luciferase refolding luminescence, 3 h; 0.91% of 290,000 active; inhibition, % at 5.6 µM;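 active = inhibition above the screen-wide mean plus 3 SD, computed separately per campaign, cut at about 16% in these data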;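 note: 0% = DMSO wells and 100% = 60 µM geldanamycin wells; inhibitors lower the luminescence because luciferase stays unfolded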
HSP90 inh confirm: confirmation of HSP90 inhibitors; shares compounds with HSP90 inh; rabbit reticulocyte lysate, luciferase refolding luminescence, 3 h; inhibition, % at 5.9 µM; 64% of 2,300 active; in the data active = inhibition above about 18%;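 note: 0% = vehicle wells and 100% = reference inhibitor wells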
luciferase ctr: blocks native firefly luciferase in HSP90 counter-screen. purified native firefly luciferase, luminescence. 48% of 2,300 active. shares compounds with HSP90 inh. inhibition, % at 5.9 µM;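 active = inhibition above the mean inhibition of all tested sample wells plus 3 SD, cut at about 10% in these data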;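 note: 0% = DMSO with luciferase and 100% = wells lacking luciferase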
Target sequence (P08659 whole entry, looked up): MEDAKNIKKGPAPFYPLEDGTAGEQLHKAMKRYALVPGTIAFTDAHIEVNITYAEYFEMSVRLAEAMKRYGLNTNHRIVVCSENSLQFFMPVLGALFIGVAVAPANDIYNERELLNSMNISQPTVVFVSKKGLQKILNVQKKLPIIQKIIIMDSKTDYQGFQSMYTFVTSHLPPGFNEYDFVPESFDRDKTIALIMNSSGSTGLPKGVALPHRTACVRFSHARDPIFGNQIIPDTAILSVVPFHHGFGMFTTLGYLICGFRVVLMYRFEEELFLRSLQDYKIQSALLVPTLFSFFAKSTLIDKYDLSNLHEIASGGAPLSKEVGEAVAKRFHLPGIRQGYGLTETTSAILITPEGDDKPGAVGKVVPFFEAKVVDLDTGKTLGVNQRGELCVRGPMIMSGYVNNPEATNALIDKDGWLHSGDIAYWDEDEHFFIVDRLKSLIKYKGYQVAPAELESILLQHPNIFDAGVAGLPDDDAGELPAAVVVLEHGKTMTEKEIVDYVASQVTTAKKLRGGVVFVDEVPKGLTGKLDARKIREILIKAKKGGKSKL
* hit, by the source's call; · = not tested or not shown. The list is not random: actives were taken first. Their share in the collection is about 3.9%.

SMILES	C8 TRAIL sens	TROY NFkB inh	TWEAK Fn14 block	HIF-2a inh	aSyn UTR inh	HSP90 inh	HSP90 inh confirm	luciferase ctr
COc1ccc(-c2nc3ccc(Br)cn3c2Cc2ccsc2)cc1OC	-5	-15	-22	-66	·	·	·	·
CN=c1scc(-c2ccccc2F)n1/N=C/c1ccc(O)c(O)c1O	84*	92*	99*	-47	21	22*	92*	89*
N/C(=N\OC(=O)/C=C/c1ccccc1Cl)c1ccncc1	8	27	39	-216	-126	31*	2	-19
C=CCc1ccc(OCc2ccc(C(=O)O)o2)c(OC)c1	-11	-37	25	3	-121	86*	83*	46*
Cc1ccc(-c2nc(N/N=C/c3ccncc3)c3ccccc3n2)cc1	92*	43	76*	-174	-120	47*	80*	56*
CN=C1S/C(=C\c2cc(C)n(-c3ccccc3F)c2C)C(=O)N1C	55*	80*	82*	-67	-33	49*	65*	63*
CCOC(=O)c1c(NC(=O)C(NCCN(C)C)c2ccccc2)sc2c1CCCC2 (stereo not drawn)	29	-29	-23	5	34	23*	6	-3
O=C(Nc1cccc(-c2nc3cccnc3s2)c1)c1ccco1	-1	-20	-13	-180	-51	-3	·	·
Cc1cccc(-c2n[nH]c(=S)n2C)c1	7	-5	-4	18	14	-2	·	·
Cc1ccc(/C=N/Nc2ccc(Cl)c(C(=O)O)c2)s1	-9	-24	-1	-44	-153	24*	77*	37*
COc1ccc(/C=C/C(=O)c2cc(F)ccc2OC(=O)c2ccc(OC)c(OC)c2)cc1OC	1	-12	43	2	9	5	·	·
CCOC(=O)N1CCN(C(=O)c2ccc3nc(N4CCCCC4)sc3c2)CC1	-10	-37	-13	-69	-60	22*	23*	-6
Cc1ccc([C@H]2C[C@H](n3cc(-c4ccc(F)cc4)nn3)[C@@H](O)CN2CC2CCCCC2)cc1	26	-5	-18	4	·	·	·	·
CCOC(=O)NC(NC(=S)Nc1ccc(OC)cc1)C(Cl)(Cl)Cl (stereo not drawn)	-1	1	-7	20	3	1	·	·
COc1ccc(NC(=O)N[C@H]2CC[C@@H](CC(=O)NC3CCC3)O[C@@H]2CO)cc1	4	·	·	2	·	·	·	·
CSc1ncnc2c1ncn2CCCN1CCN(Cc2c(C)cc(C)cc2C)CC1	35	11	-16	1	·	·	·	·
O=C(N/N=C/c1ccncc1)c1ccccn1	0	-15	-13	-90	-90	2	·	·
COc1ccc(C(=O)NCC(=O)N2CCN(c3ncccn3)CC2)cc1OC	-9	-5	-3	-1	·	·	·	·
COc1cc(/C=N/Nc2ccc(Cl)c(C(=O)O)c2)ccc1OC(=O)c1ccc(F)cc1	-10	-24	-13	-13	-14	60*	73*	-17
Cc1ccc(S(=O)(=O)N2c3ccccc3CC2C)cc1 (stereo not drawn)	-14	12	31	19	9	4	·	·
COC(=O)c1c(N)sc(C(=O)NCCc2ccccc2)c1C	75*	76*	99*	66*	105*	87*	87*	82*
COc1ccccc1Nc1nc(-c2sc(NC(=O)c3ccccc3)nc2C)cs1	-21	-17	47	-51	-18	47*	24*	-11
N/C(=N\NC(=O)Nc1ccccc1)c1ccccn1	13	-24	19	-64	-168	32*	9	-1
COc1cc(-c2noc(C)c2/C=C/c2ccc(C(=O)O)cc2)cc(OC)c1OC	-3	0	17	-7	7	1	·	·
COc1cccc(Sc2nc(-c3ccccc3)ncc2S(C)(=O)=O)c1	-2	71*	91*	-87	11	26*	15	14*
SMILES	C8 TRAIL sens	TROY NFkB inh	TWEAK Fn14 block	HIF-2a inh	aSyn UTR inh	HSP90 inh	HSP90 inh confirm	luciferase ctr
COc1ccc(C(=O)Nc2cccc3cccnc23)cc1OC	-4	-39	0	-203	-72	-2	·	·
O=C(Nc1ccc2c(c1)OCCO2)c1ccccn1	75*	57*	79*	-70	88*	25*	67*	53*
Cc1nnc(N/N=C\c2ccc(-c3ccccc3[N+](=O)[O-])o2)n1N	12	5	-4	-41	-75	38*	-8	-12
CCc1ccc(C(=O)/C=C/c2cnn(C)c2C)s1	25	67*	60*	-201	-117	35*	26*	52*
O=C(/C=C/[C@H]1O[C@@H](n2cnc3c(NC(=O)c4ccccc4)ncnc32)[C@H](O)[C@@H]1O)NCC1CCCCC1	9	-5	-13	7	·	·	·	·
Cn1cnnc1SCC(=O)Nc1sc2c(c1C(N)=O)CCC2	-5	8	-7	4	-23	22*	5	-6
Cc1ccccc1NC(=O)CN1C(=O)NC2(CCc3ccccc32)C1=O (stereo not drawn)	-1	7	3	4	·	·	·	·
Cc1c(/C(O)=C2/C(=O)C(=O)N(Cc3cccnc3)C2c2cccs2)cnn1-c1ccccc1 (stereo not drawn)	6	85*	83*	-18	-152	55*	55*	53*
Cc1ccc(-n2nc3c(c2NC(=O)c2cccs2)CS(=O)(=O)C3)c(C)c1	-13	-4	9	11	-17	86*	-2	-1
N/C(=N\OC(=O)c1ccco1)c1ccc(Br)cc1	3	-46	1	-293	-200	-5	·	·
COc1cccc(CNC(=O)c2cccc(NC(=O)C3=C(C)OCCS3)c2)c1	5	18	10	4	-2	3	·	·
COC(=O)[C@@]12C[C@@H](CC(=O)NCC3CCCCC3)C(=O)N(CCc3ccc(OC)c(OC)c3)C1=CCC(C)(C)C2	8	·	·	-2	·	·	·	·
Cc1ccc(C(=O)Nc2nc(C(N)Cc3ccc(C(F)(F)F)cc3)cs2)cc1 (stereo not drawn)	14	14	-18	9	·	·	·	·
COc1ccc2c(c1)Cc1sc(NC(C)=O)nc1-2	-1	-20	-16	-260	-169	32*	2	-10
O=C(CCN1C(=O)C2CCCCC2C1=O)Nc1nc2c(F)cc(F)cc2s1 (stereo not drawn)	-12	-12	2	-194	·	·	·	·
Cc1ccc(S(=O)(=O)N2C[C@H]3C(=O)C[C@@H](c4ccccc4)N(S(=O)(=O)c4ccccc4)[C@H]3C[C@H]2c2ccccc2)cc1	-7	-8	1	19	·	·	·	·
Cc1ccc(C)c(N(Cc2cc3ccc(C)cc3[nH]c2=O)C(=O)c2ccco2)c1	19	25	6	16	7	18*	1	-5
Cn1ccc(C(=O)Nc2ccc3c(c2)OCCO3)n1	39	-33	33	-86	16	12	·	·
COC(=O)NCCOC(=O)N(O)c1ccc(Br)cc1	5	-20	-12	-91	6	50*	75*	-20
CC(O)(c1cccc(F)c1)c1nc(-c2cnc3ccccc3c2)cs1 (stereo not drawn)	4	0	29	-186	·	·	·	·
